Bm FixLJ act – B. multivorans fixK reporter activation | B. multivorans fixK-promoter GFP reporter, 18 h; hits give high values | z-score (no concentration beside the values) | hit rate 0.3% among 29,000;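 active = replicate mean overnight rise in green fluorescent reporter signal, 3 or more SD over negative controls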
Hits are given with their value; - = inactive; ! = not active in a repeat. Only a selection was taken, and hits are over-represented in it overall.

SMILES | Bm FixLJ act
CN(C)Cc1cccc(C(=O)NC2COCC2Cc2ccncc2)c1 (stereo unspecified) | -
O=C(NC1COCC1Cc1ccncc1)c1ccc(C(=O)N2CCOCC2)cc1 (stereo unspecified) | -
CCOc1ccc(OCC)c(S(=O)(=O)N2CCN(c3cccc(C)c3C)CC2)c1 | 3.4
CCCc1cnc(N2CCC(O)[C@@](CCC)(C(=O)O)C2)nc1 (stereo partly specified) | -
CCN(CC)c1ccc2cc(-c3nnc(-c4cccc(Cl)c4)o3)c(=O)oc2c1 | -
C=CCC(CC=C)(CNC(=O)C(=O)Nc1cc(C)ccc1OC)c1ccc(OC)c(OC)c1 | -
COc1ccc(CN(C)C(=O)NC(CC(=O)O)CC(C)C)cc1 (stereo unspecified) | -
Cc1ccc(CN2COc3ccc4c(-c5ccccc5)cc(=O)oc4c3C2)cc1 | -
CCN1C(=O)COc2cc(NC(=O)N(C)Cc3cc(C4CC4)on3)ccc21 | -
CCCN1CCN(C(=O)Cn2ncc3c4ccccc4n(Cc4cccc(Cl)c4)c3c2=O)CC1 | 14.1
O=C(O)c1ccc(NC(=O)c2cn(-c3ccccc3)nc2-c2ccc(Br)cc2)cc1 | -
CCS(=O)(=O)N1CCN(C(=O)C(C)Cn2cccn2)CC1 (stereo unspecified) | -
CCc1ccc2occ(CC(=O)Nc3nnc(SC)s3)c2c1 | -
COc1ccc(NC(=O)CSc2oc(-c3cccs3)nc2S(=O)(=O)c2ccc(C)cc2)c(OC)c1 | -
Cn1ccnc1CCN1CCN(CC(=O)NC(C)(C)C)CC1 | -
O=C(Cn1ncc2c3ccccc3n(Cc3cccc(Cl)c3)c2c1=O)NCCCc1ccccc1 | 19.5
COc1ccc(NCc2nc3ccccc3n2CCOc2ccccc2C)cc1 | -
COc1ccccc1CNC(=O)CCc1c(C)c2ccc(OC)c(C)c2oc1=O | -
COCCNC(=O)CCCn1c(=O)c2cc(OC)c(OC)cc2n(CC(=O)Nc2ccc(F)cc2)c1=O | -
N#C/C(=C\c1ccc(-c2ccc(F)cc2F)o1)c1nc2ccccc2[nH]1 | 14
Cc1nc(SCc2cccc(Cl)c2)nc2c1CCCC2 | 3
CCn1c(C2CCN(S(=O)(=O)c3sccc3C)CC2)nn(C)c1=O | -
COC(=O)Cc1c(C)c2ccc3c(c2oc1=O)CN(Cc1ccc(C)cc1)CO3 | -
COc1ccc(OCC2CCCN(C(=O)C3CCN(C(C)=O)CC3)C2)cc1 (stereo unspecified) | -
COc1ccccc1NC(=O)CSc1oc(-c2cccs2)nc1S(=O)(=O)c1ccc(Br)cc1 | -
SMILES | Bm FixLJ act
CC(=O)N1CCc2cc(Br)cc(S(=O)(=O)N3CCN(c4cccc(C(F)(F)F)c4)CC3)c21 | 3.26
CC(=O)c1ccc(NC(=O)C2CCCN(S(=O)(=O)c3ccc(Br)s3)C2)cc1 (stereo unspecified) | 3.2
COc1ccc(CN2CCN(C(=O)C(C)C)C3CS(=O)(=O)CC32)cc1 (stereo unspecified) | -
O=C(Cn1ncc2c3ccccc3n(Cc3cccc(Cl)c3)c2c1=O)NCCC1=CCCCC1 | 13
Cc1cc(CC2COCC2NC(=O)c2csc(-c3cccs3)n2)on1 (stereo unspecified) | -
Cc1cc(CC2CN(C(=O)CCC(=O)N(C)C3CCCCC3)CC2O)on1 (stereo unspecified) | -
CC(C)n1cc(CN2CCCn3nc(CNC(=O)C4CCC4)cc3C2)cn1 | -
CCCCNc1cc(NC2CCCCC2)c2c3c(onc13)-c1ccccc1C2=O | 4.2
O=C(O)CCCC(=O)N1CCc2c(c(C(=O)O)nn2CC2CC2)C1 | -
Cc1ccc2cc(CN3CCN(c4ccc(Cl)nn4)CC3)c(=O)[nH]c2c1 | -
CC(=O)c1ccc(N2CCN(C(=O)C3CCCN(S(=O)(=O)c4ccc(Br)s4)C3)CC2)cc1 (stereo unspecified) | -
Cc1noc(C)c1CN(C)Cc1ccc(C2CCCCO2)o1 (stereo unspecified) | -
CSc1cccc(Nc2cc(C(=O)NCCc3ccc(Cl)cc3)c3ccccc3n2)c1 | -
O=C(NCc1cc(-c2ccc(F)cc2)no1)C1CCCCn2nnnc21 (stereo unspecified) | -
Cc1ccc(-n2c(=O)c3c(C)c(C)sc3n(CC(=O)c3ccc(Cl)cc3)c2=O)cc1C | -
COc1ccc(S(=O)(=O)N2CCN(c3cccc(C)c3C)CC2)c2ccccc12 | -
N#Cc1cccc(NC(=O)N2CC3CCC(C2)N(CC2CC2)C3=O)c1 (stereo unspecified) | -
Cc1nn(C)c(C)c1CN(C)c1cc(C2CC(N)C2)nc(N)n1 (stereo unspecified) | -
COc1ccc(C2=NC(c3ccccc3)=Nc3ccc(C)cc3N2)cc1 | -
Cc1nc(SCC(=O)N2CCC(c3ncon3)CC2)n[nH]1 | -
CC(C)NC(=O)CN1CCC(c2nnc(CN3CCOCC3)n2C)CC1 | -
CCN(Cc1ccc(C)o1)C(=O)c1cc(CC(C)C)nc(N)n1 | -
CCn1c(CN(C)CCN2CCC(C)CC2)nnc1C1CC(N)C1 (stereo unspecified) | -
Cn1nc(CNC(=O)C2CCCCn3nnnc32)c2c(Cl)cccc21 (stereo unspecified) | 3.32
Cc1cc2c(c3oc(=O)c4ccccc4c13)CN(Cc1ccc(F)cc1)CO2 | 5.3
SMILES | Bm FixLJ act
CCC(=O)N1CCc2cc(Br)cc(S(=O)(=O)N3CCN(c4ccccc4)CC3)c21 | -
CN(CCCOc1ccccc1Cl)C(=O)CCNC(=O)c1ccccc1F | -
COc1ccc(NC(=O)CN2CCN(c3ncn[nH]3)CC2)cc1Cl | -
COc1ccc(OCC2CCCN(C(=O)c3ccc4nc(C)[nH]c4c3)C2)cc1 (stereo unspecified) | 3.4
COc1ccc(/C=C(/C#N)c2nc(-c3ccc(Br)cc3)cs2)cc1 | -
CN(Cc1ccccc1)C(=O)Cn1ncc2c3ccccc3n(Cc3cccc(Cl)c3)c2c1=O | 5.53
COc1cc2c(cc1OC)C1(CCN(C(=O)c3ccnn3C)CC1)OCC2 | -
CCCCCCc1cc2cc(-c3nnc(-c4ccc(C)cc4)o3)c(=O)oc2cc1O | 8.58
COc1ccc(C(NC(=O)c2cc(CO)ccn2)C2CC(O)C2)cn1 (stereo unspecified) | -
Cc1cn2c(=O)cc(COc3ccc(NC(=O)c4ccccc4C)cc3)nc2s1 | 3.44
CNC(=O)c1cc(S(=O)(=O)NCc2csc(N)n2)ccc1OC | -
CCc1nn(C)c(Cl)c1CN1CCN(c2cc(OC)ncn2)CC1 | -
CC(C)N(Cc1ccccc1)C(=O)Cn1ncc2c3ccccc3n(Cc3ccccc3)c2c1=O | -
O=C1CN(CCNc2cc(-c3ccccc3F)nc3ccnn23)CCN1 | -
O=C(O)c1ccc(NCc2nc3ccccc3n2CCOc2ccccc2Cl)cc1 | -
O=C(C1CCOC1)N1CCCN(c2nnnn2-c2ccccc2)CC1 (stereo unspecified) | -
CCOc1ccc(NC(=O)CC2C(=O)N(c3cccc(C)c3)C(=O)N2CCC2=CCCCC2)cc1 (stereo unspecified) | 3
Cc1[nH]c2c(F)cccc2c1CC(=O)Nc1ccc2nc(C(C)O)[nH]c2c1 (stereo unspecified) | -
CCCN(CC#Cc1ccccc1)C(=O)CCc1nc(-c2ccncc2)no1 | -
CCC12COC(=O)N1CCN(C(=O)COc1ccc(Cl)cc1C)C2 (stereo unspecified) | -
COc1cccc(Cn2nc(C)nc2CN2CC(c3ccccc3)CC2=O)c1 (stereo unspecified) | -
O=C(Cn1ncc2c3ccccc3n(Cc3ccc(F)cc3)c2c1=O)NCCC1=CCCCC1 | -
COc1ccccc1CN1CC(C(=O)N(C)Cc2nc(-c3ccccn3)no2)CC1=O (stereo unspecified) | -
Cc1cc(N2CCCC(O)(CN(C)C)CC2)nc(-c2ccccc2)n1 (stereo unspecified) | -
Cc1ccccc1NC(=O)c1sc2nc3c(cc2c1N)CN(Cc1ccccc1)CC3 | -
